The full data set covers some 7,900 targets. This sample favours those with a hit. About 0.6% of all pairs of compound and target were hits.
Legend:
Test in all cases: log2 fold change, soluble protein after heating vs DMSO (PISA); higher = thermal stabilisation; K562 cells, 10 uM, 30 min; active = over 0.2 and 3.5 SD of the protein, either way, in both replicates (recomputed)
[1] = compound: NC(=O)Nc1cc(-c2cccc(F)c2)sc1C(=O)N[C@H]1CCCNC1
Procedure, shortened: (§1)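 Soluble protein was defined as the supernatant after 21,000xg for 90 min. It came from K562 cells at 2×10^6 cells/mL given 10 μM compound for 30 min, heated in aliquots for 3 min across 48°C-58°C, pooled, and extracted in PBS with 0.5% NP-40 at 4°C, and was quantified by TMTpro 16plex LC-MS/MS with equalised channel sums. Thermal stability against control samples, from duplicates, is reported as log2 fold change.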

[2] = compound: NC(=O)c1cnc(N[C@@H]2CCCC[C@@H]2N)nc1Nc1cccc(-n2nccn2)c1
Procedure, shortened: as §1

[3] = compound: NC1(c2ccc(-c3nc4ccn5c(=O)[nH]nc5c4cc3-c3ccccc3)cc2)CCC1
Procedure, shortened: as §1

[4] = compound: NCC(=O)Nc1ccc(-n2nc(C(F)(F)F)cc2-c2ccc3c(ccc4ccccc43)c2)cc1
Procedure, shortened: as §1

[5] = compound: Nc1ccccc1NC(=O)c1ccc(CNC(=O)OCc2cccnc2)cc1 [entinostat]
Procedure, shortened: as §1

[6] = compound: O=C(CCCCCCC(=O)Nc1ccccc1)NO [vorinostat]
Procedure, shortened: as §1

[7] = compound: O=C(CCCCCCNC(=O)c1cnc(N(c2ccccc2)c2ccccc2Cl)nc1)NO [citarinostat]
Procedure, shortened: as §1

[8] = compound: O=C(O)c1ccc2c(c1)nc(Nc1cccc(Cl)c1)c1ccncc12 [silmitasertib]
Procedure, shortened: as §1

[9] = compound: O=C1NC(=O)C(c2cnc3ccccn23)=C1c1cn2c3c(cc(F)cc13)CN(C(=O)N1CCCCC1)CC2
Procedure, shortened: as §1

[10] = compound: c1cc(OCCN2CCCCC2)cc(-c2n[nH]c3ccc(-c4nnc[nH]4)cc23)c1
Procedure, shortened: as §1

[11] = compound: c1cn2cc(-c3ccc4cn[nH]c4c3)nc(Nc3ccc(N4CCOCC4)cc3)c2n1 [entospletinib]
Procedure, shortened: as §1

Measured: log2 fold change

SRC isoform 2 (UniProt P12931)
active: [1] -0.578
inactive: [2] 0.006 | [3] 0.049 | [4] -0.088 | [5] 0.12 | [6] 0.079 | [7] -0.104 | [8] 0.122 | [9] 0.093 | [10] 0.199 | [11] 0.02

STXBP5 (UniProt Q5T5C0)
inactive: [1] 0.006 | [2] -0.022 | [3] -0.145 | [4] -0.033 | [5] -0.011 | [6] 0.004 | [7] 0.024 | [8] 0.041 | [9] -0.04 | [10] -0.003 | [11] 0.01

SURF2 (UniProt Q15527)
inactive: [1] 0.019 | [2] 0.076 | [3] 0.033 | [4] 0.088 | [5] -0.012 | [6] -0.009 | [7] 0.06 | [8] 0.079 | [9] -0.004 | [10] -0.018 | [11] 0.047

SUPT5H (UniProt O00267)
inactive: [1] -0.031 | [2] -0.049 | [3] -0.129 | [4] -0.095 | [5] 0.029 | [6] 0.043 | [7] 0.074 | [8] 0.038 | [9] -0.115 | [10] -0.028 | [11] 0.031

SP3 (UniProt Q02447)
Chain of UniProt Q02447 (Q02447 whole entry, looked up): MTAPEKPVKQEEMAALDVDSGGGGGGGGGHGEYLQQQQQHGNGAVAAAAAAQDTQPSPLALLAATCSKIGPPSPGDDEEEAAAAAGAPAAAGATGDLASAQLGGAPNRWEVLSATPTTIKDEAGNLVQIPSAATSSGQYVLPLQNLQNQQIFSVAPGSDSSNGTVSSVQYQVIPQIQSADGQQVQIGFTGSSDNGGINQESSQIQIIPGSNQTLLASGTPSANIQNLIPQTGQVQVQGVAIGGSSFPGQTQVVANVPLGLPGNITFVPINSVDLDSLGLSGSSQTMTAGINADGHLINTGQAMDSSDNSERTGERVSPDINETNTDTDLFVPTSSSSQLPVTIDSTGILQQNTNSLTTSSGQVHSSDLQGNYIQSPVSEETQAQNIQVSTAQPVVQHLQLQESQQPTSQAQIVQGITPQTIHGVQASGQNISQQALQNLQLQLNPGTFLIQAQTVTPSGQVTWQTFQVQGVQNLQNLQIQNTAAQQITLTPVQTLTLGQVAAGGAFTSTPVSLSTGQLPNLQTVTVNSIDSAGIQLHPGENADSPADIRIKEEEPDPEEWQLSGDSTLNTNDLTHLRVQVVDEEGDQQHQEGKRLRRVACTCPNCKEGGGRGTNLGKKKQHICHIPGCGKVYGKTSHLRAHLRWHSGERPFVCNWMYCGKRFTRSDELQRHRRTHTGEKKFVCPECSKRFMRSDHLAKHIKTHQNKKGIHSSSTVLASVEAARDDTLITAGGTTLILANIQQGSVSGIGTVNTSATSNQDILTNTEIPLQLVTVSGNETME
inactive: [1] 0.15 | [2] -0.011 | [3] -0.033 | [4] 0.025 | [5] 0.027 | [6] -0.026 | [7] -0.147 | [8] 0.046 | [9] -0.02 | [10] 0.04 | [11] -0.071

SUOX (UniProt P51687)
inactive: [1] -0.031 | [2] -0.022 | [3] 0.025 | [4] -0.005 | [5] -0.014 | [6] -0.124 | [7] -0.017 | [8] -0.021 | [9] -0.027 | [10] 0.014 | [11] 0.03

TBK1 (UniProt Q9UHD2)
Chain of UniProt Q9UHD2 (Q9UHD2 whole entry, looked up): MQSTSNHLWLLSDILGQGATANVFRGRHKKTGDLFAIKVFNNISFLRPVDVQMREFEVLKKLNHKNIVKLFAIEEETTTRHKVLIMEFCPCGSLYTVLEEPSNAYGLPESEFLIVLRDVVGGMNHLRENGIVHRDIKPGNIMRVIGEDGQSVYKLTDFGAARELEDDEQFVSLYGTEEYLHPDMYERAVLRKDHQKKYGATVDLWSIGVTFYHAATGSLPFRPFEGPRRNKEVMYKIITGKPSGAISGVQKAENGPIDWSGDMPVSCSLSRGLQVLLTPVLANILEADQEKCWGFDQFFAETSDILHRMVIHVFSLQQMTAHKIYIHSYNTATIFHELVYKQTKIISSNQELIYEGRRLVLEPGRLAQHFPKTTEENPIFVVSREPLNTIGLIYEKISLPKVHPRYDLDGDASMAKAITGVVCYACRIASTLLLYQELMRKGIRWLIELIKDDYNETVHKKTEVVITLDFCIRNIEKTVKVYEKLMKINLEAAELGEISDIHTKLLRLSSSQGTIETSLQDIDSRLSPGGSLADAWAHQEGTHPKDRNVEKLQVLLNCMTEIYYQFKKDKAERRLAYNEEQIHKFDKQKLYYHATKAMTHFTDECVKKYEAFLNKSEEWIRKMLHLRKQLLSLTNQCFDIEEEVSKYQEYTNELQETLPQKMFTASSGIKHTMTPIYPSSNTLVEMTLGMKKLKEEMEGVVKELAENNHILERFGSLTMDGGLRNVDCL
inactive: [1] 0.196 | [2] 0 | [3] -0.086 | [4] -0.118 | [5] 0.055 | [6] -0.025 | [7] 0.064 | [8] 0.057 | [9] -0.014 | [10] -0.029 | [11] 0.108

TLK2 isoform 2 (UniProt Q86UE8)
inactive: [1] -0.059 | [2] 0.049 | [3] -0.042 | [4] -0.037 | [5] 0.036 | [6] 0.1 | [7] 0.016 | [8] 0.034 | [9] -0.026 | [10] -0.052 | [11] 0.03

SPTBN4 (UniProt Q9H254)
Chain of UniProt Q9H254 (Q9H254 whole entry, looked up): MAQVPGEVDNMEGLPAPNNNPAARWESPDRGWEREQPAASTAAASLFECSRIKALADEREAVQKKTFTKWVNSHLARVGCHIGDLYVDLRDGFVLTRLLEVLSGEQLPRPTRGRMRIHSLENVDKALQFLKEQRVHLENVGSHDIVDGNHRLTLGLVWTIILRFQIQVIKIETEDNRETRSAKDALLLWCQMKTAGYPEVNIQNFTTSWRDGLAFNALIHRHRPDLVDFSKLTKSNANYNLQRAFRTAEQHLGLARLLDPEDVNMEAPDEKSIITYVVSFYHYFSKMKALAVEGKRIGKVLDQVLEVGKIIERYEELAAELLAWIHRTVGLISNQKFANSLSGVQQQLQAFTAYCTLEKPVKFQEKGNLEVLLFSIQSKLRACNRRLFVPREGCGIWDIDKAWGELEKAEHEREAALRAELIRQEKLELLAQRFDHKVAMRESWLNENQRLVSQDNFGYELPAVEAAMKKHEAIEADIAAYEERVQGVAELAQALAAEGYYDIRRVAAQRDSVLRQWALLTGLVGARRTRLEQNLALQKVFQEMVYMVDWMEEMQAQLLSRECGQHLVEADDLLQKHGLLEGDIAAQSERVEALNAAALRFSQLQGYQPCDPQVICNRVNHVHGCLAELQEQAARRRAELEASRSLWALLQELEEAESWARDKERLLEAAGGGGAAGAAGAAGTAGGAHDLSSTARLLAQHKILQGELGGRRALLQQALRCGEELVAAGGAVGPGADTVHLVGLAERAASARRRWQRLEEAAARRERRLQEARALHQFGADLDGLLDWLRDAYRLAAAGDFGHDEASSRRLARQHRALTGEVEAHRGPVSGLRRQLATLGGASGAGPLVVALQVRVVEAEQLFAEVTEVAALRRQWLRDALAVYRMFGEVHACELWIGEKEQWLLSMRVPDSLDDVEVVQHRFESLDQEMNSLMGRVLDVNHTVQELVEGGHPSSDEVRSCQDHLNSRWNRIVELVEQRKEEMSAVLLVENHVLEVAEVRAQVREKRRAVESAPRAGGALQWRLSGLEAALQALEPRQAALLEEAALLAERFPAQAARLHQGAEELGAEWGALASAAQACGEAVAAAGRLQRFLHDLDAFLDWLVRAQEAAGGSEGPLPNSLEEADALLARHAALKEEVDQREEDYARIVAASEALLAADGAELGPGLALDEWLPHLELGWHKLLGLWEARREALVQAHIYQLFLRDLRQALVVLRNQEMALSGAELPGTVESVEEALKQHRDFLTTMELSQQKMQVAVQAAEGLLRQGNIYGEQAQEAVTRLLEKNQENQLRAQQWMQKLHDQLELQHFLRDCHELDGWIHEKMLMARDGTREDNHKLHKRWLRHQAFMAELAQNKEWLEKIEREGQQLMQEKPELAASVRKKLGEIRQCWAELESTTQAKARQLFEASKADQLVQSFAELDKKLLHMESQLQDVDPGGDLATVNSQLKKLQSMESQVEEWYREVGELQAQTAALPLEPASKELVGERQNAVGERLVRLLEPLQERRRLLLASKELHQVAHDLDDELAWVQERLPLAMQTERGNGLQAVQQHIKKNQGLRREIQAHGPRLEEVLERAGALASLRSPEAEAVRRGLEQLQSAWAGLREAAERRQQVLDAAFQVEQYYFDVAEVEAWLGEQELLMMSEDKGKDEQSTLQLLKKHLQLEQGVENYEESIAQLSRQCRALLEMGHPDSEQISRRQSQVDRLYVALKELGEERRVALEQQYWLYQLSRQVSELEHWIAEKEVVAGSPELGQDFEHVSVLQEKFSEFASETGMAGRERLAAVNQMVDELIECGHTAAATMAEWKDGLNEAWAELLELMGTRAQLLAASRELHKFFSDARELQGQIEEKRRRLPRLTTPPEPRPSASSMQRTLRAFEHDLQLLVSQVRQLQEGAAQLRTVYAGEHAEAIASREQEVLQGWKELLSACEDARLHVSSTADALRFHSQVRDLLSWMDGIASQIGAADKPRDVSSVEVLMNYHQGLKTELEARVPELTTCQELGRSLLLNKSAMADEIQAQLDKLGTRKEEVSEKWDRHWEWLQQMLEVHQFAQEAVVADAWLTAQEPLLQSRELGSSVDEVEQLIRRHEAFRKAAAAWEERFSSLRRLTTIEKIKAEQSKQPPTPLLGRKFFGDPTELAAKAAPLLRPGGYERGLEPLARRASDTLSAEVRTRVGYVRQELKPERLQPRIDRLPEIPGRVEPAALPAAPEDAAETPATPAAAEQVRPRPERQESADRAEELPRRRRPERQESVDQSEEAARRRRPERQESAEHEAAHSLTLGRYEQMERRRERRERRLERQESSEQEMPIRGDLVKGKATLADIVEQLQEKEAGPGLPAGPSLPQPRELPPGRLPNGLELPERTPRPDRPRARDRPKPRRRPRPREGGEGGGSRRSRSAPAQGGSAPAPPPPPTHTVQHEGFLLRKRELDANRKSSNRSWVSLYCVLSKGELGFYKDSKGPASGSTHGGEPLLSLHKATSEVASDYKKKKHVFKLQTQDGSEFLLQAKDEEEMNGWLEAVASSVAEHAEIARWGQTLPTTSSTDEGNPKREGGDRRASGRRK
inactive: [1] 0 | [2] -0.09 | [3] -0.095 | [4] 0.033 | [5] 0.014 | [6] 0.026 | [7] 0.05 | [8] 0.062 | [9] 0.129 | [10] -0.013 | [11] 0

TIMM10 (UniProt P62072)
inactive: [1] -0.004 | [2] 0.042 | [3] -0.027 | [4] -0.077 | [5] 0.058 | [6] -0.048 | [7] -0.012 | [8] 0.009 | [9] -0.04 | [10] -0.043 | [11] 0.009

SPG21 (UniProt Q9NZD8)
inactive: [1] 0.072 | [3] -0.054 | [4] 0.123 | [5] 0.004 | [6] 0.013 | [7] -0.001 | [8] -0.013 | [9] -0.104 | [10] 0.007 | [11] -0.028
active: [2] 0.305

TECR (UniProt Q9NZ01)
inactive: [1] 0 | [2] -0.071 | [3] -0.087 | [4] -0.048 | [5] 0.042 | [6] 0.064 | [7] 0.07 | [8] 0.025 | [9] -0.07 | [10] -0.056 | [11] -0.018

SRSF2 (UniProt Q01130)
inactive: [1] -0.056 | [2] 0.04 | [3] 0.139 | [4] -0.006 | [5] -0.067 | [6] -0.057 | [7] -0.04 | [8] -0.062 | [9] 0.059 | [10] -0.081 | [11] 0.071

SLC29A3 (UniProt Q9BZD2)
inactive: [1] -0.098 | [2] -0.124 | [3] -0.304 | [4] 0.04 | [5] -0.022 | [7] -0.123 | [8] 0.047 | [9] 0.142 | [10] -0.033 | [11] 0.023

TAMM41 isoform 3 (UniProt Q96BW9)
inactive: [1] 0.001 | [2] -0.052 | [3] -0.148 | [4] -0.059 | [5] 0.022 | [6] 0.023 | [7] 0.013 | [8] -0.004 | [9] -0.125 | [10] -0.043 | [11] -0.039

SSX2 (UniProt Q16385)
Chain of UniProt Q16385 (Q16385 whole entry, looked up): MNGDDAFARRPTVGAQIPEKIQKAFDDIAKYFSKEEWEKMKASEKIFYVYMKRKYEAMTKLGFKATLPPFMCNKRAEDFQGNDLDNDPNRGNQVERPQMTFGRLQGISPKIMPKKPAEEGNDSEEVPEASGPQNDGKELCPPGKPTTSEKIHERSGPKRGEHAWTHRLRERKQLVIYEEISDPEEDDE
inactive: [1] -0.049 | [2] -0.094 | [3] -0.02 | [4] -0.057 | [5] -0.054 | [6] -0.022 | [7] -0.025 | [8] 0.011 | [9] -0.098 | [10] 0.033 | [11] 0.041

SORT1 (UniProt Q99523)
Chain of UniProt Q99523 (Q99523 whole entry, looked up): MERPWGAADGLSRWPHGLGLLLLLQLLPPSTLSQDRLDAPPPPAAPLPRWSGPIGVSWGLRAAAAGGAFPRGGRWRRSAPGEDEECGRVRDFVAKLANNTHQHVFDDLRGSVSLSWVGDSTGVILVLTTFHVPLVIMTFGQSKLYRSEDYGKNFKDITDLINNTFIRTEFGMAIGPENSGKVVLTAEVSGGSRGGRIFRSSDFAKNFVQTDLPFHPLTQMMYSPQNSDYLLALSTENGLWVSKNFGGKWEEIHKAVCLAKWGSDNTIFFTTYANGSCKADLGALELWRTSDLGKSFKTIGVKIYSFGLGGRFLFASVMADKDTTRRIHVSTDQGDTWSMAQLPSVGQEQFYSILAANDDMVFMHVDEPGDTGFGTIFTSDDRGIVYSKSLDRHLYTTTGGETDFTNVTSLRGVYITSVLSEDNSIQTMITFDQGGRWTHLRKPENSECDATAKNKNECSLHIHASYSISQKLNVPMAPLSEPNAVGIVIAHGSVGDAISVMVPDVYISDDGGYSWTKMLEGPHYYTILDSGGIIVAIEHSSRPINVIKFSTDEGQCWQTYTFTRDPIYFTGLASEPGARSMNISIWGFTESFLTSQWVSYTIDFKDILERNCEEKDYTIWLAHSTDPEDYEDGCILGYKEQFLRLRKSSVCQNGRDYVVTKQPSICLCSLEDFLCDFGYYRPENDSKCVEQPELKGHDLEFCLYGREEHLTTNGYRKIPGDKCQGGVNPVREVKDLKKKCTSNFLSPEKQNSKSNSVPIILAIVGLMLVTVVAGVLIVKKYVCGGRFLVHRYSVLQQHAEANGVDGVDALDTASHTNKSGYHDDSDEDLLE
active: [3] -0.687
inactive: [1] -0.005 | [2] -0.032 | [4] 0.038 | [5] -0.017 | [6] -0.002 | [7] 0.073 | [8] 0.006 | [9] 0.004 | [10] -0.139 | [11] 0.05

SNX15 (UniProt Q9NRS6)
active: [6] 0.436
inactive: [1] 0.106 | [2] -0.135 | [3] -0.048 | [4] -0.133 | [5] 0.061 | [7] 0.113 | [8] 0.276 | [10] -0.073 | [11] 0.124

SPAST (UniProt Q9UBP0)
inactive: [1] 0.027 | [2] -0.003 | [3] -0.12 | [4] -0.109 | [5] 0.075 | [6] 0.033 | [7] 0.058 | [8] 0.028 | [9] -0.035 | [10] -0.029 | [11] 0

STARD3 (UniProt Q14849)
inactive: [1] 0.014 | [2] 0.079 | [3] -0.236 | [4] -0.073 | [5] 0.004 | [6] -0.021 | [8] 0.053 | [9] -0.003

SMAP (UniProt O00193)
inactive: [1] 0.007 | [2] -0.021 | [3] 0.12 | [4] 0.013 | [5] 0.016 | [6] -0.047 | [7] -0.029 | [8] -0.033 | [9] 0.006 | [10] 0.02 | [11] 0.07

SUCLG1 (UniProt P53597)
inactive: [1] -0.037 | [2] -0.077 | [3] -0.106 | [4] -0.059 | [5] 0.012 | [6] 0 | [7] 0.043 | [8] -0.037 | [9] -0.073 | [10] -0.049 | [11] -0.041

SYNE2 isoform 2 (UniProt Q8WXH0)
inactive: [1] -0.229 | [2] -0.172 | [3] 0.087 | [4] -0.134 | [5] -0.125 | [6] 0.072 | [7] 0.053 | [8] -0.056 | [10] 0.03 | [11] -0.069

TIMM21 (UniProt Q9BVV7)
inactive: [1] -0.041 | [2] -0.055 | [3] -0.087 | [4] -0.047 | [5] -0.015 | [6] 0.04 | [7] 0.052 | [8] 0.024 | [9] -0.016 | [10] -0.016 | [11] 0.017

SLC7A6 (UniProt Q92536)
inactive: [1] -0.07 | [2] 0.089 | [3] 0.06 | [4] -0.017 | [5] -0.029 | [6] -0.003 | [7] 0.026 | [8] 0.007 | [9] -0.135 | [10] -0.049 | [11] 0.031

SLC39A11 (UniProt Q8N1S5)
active: [11] -0.458
inactive: [1] 0 | [2] -0.027 | [3] -0.085 | [4] 0.024 | [5] -0.016 | [6] -0.063 | [7] -0.059 | [8] 0.078 | [10] -0.122

TAOK1 (UniProt Q7L7X3)
inactive: [1] -0.043 | [2] -0.04 | [3] -0.063 | [4] -0.068 | [5] -0.01 | [6] 0.048 | [7] 0 | [8] -0.003 | [9] -0.038 | [10] -0.194 | [11] -0.009

TMBIM6 isoform 2 (UniProt P55061)
inactive: [1] 0.027 | [2] -0.119 | [3] 0.189 | [4] -0.015 | [5] 0.044 | [7] 0.05 | [8] -0.206 | [9] -0.089 | [10] -0.067 | [11] -0.038

— the supplement of paper PMC10849652
